# In ChEMBL document CHEMBL3988442, “University of Dundee, Small-Polar-MMV Screening Library” (2021):
# The whole screen tested about 48,000 compounds, of which about 13,000 (27%) showed an effect of 50% or more. The list shows a part of the results.
# Test system: Wolbachia pipientis
# Test: Anti-Wolbachia Cell-Based Screen
# Type: functional
# Design: scale not given: in the data most compounds retested in dose-response had high values
# Settings: 5 µM
row,Structure (SMILES),Percent Effect
1,COc1ccc(C(C#N)NC(=O)CC2=CCCCC2)c(OC)c1 (stereo not given),-6.467%
2,COCC(=O)N1CCN(C(=O)C2CCCCC2)[C@@H](C(=O)OC)C1,-2.41%
3,OCC1CCCN1c1cc(NCc2ccc(Cl)s2)ncn1 (stereo not given),16.81%
4,Cc1ncccc1-c1cc2cccnc2n1CCCNC(=O)C(C)(C)C.Cl,83.99%
5,CC1Cc2ccccc2N1C(=O)Cn1nc(-c2cccs2)ccc1=O (stereo not given),148.6%
6,OC(CN1CCCc2cc(OC(F)F)ccc21)Cn1cccn1 (stereo not given),-16.69%
7,CCOCC(=O)N1C[C@@H]2CC[C@H](C1)N(Cc1ccccn1)C2=O,2.863%
8,COc1ccc(-c2c(C)nn3c(=N)c(C#N)n[nH]c23)cc1,88.05%
9,N#Cc1ccc(N2CCCN(C(=O)CC3CCCO3)CC2)cc1 (stereo not given),5.693%
10,O=C(O)C(F)(F)F.c1ccc(CN2CCc3ncnc(-c4ccoc4)c3CC2)nc1,-8.699%
11,N#Cc1cccc(NC2CC(=O)N(C3Cc4ccccc4C3)C2)n1 (stereo not given),5.834%
12,Cc1ccc(CNC(=O)Nc2nnc(C)s2)cn1,3.385%
13,CC(C)NC(=O)c1ccc2c(c1)nc1n2CCN(C(C)C)C1,-1.576%
14,CC(=O)NC[C@H]1OC[C@@H](NC2CCC(F)(F)CC2)[C@@H]1O,-10%
15,CCc1nnc(CN(C)Cc2cccc(C(=O)Nc3cnn(C)c3)c2)o1,-6.481%
16,CCCN(CCS(C)(=O)=O)C1CCc2ccccc2C1 (stereo not given),9.171%
17,COc1ccccc1-c1cc(NC(=O)COCC2CC2)[nH]n1,4.73%
18,CC(C)N[C@@H]1CC[C@@H]1NC(=O)c1ccccc1OC(F)(F)C(F)F,-9.491%
19,CC(C#N)CSc1ccccc1NCC(=O)NCc1cccs1 (stereo not given),-12.24%
20,COCc1nn(Cc2ccc(Cl)s2)c(=O)o1,85.2%
21,O=C(Nc1cc(-c2cccnc2)no1)C1CCCCC1,-34.68%
22,CC(C)CN(Cc1ccccn1)Cc1ccccc1OCC(=O)O,7.517%
23,CN1CCCC2(CCN(C(=O)Cc3cc4c(cc3Cl)OCCO4)C2)C1=O (stereo not given),-11.77%
24,O=C1CCC2(CCCN(C(=O)Cc3ccccn3)C2)N1 (stereo not given),-49.82%

row,Structure (SMILES),Percent Effect
1,CC(C)NC(=O)NC[C@@]1(COc2cnccn2)C[C@@H](O)[C@@H](O)C1.Cl,-2.608%
2,NC(=O)C1CCCN1Cc1cccc(NC(=O)c2ccsc2)c1 (stereo not given),23.54%
3,O=C(Cn1cc(-c2ccccc2)cn1)NC(C1CC1)C1CC1,101.4%
4,Cc1nc(-c2cccc(N3CCC(N[C@@H]4CCOC4)CC3)c2)cs1,61.49%
5,Cc1ccc(-c2cc(N)c(=O)n(CC(=O)NC3CCCCC3)n2)s1,-5.352%
6,Cc1cc(NC(=O)C2CCCN(C(=O)NCC(C)C)C2)ccn1 (stereo not given),89.55%
7,CC(NCc1cnc(C2CCC2)s1)c1cccc(-n2ccnc2)c1 (stereo not given),-10.94%
8,Cc1cnc(C)c(N2CCC3(CCCN(C4CCOCC4)C3=O)C2)n1 (stereo not given),106.2%
9,COCC(=O)N1CC[C@]2(O)CCN(C(=O)CCc3ccsc3)C[C@@H]2C1,120%
10,Cc1ccc(OCC(=O)NCc2sccc2C)nc1,-2.294%
11,COCCN(Cc1nccs1)C(=O)c1cc(-c2ccc(C)o2)n[nH]1,-13.35%
12,COCC(O)CN1CCC(NC(=O)c2ccccc2Cl)CC1 (stereo not given),-8.699%
13,Cc1cc(N2CCC(O)CC2)nc(C2CCCN2C)n1 (stereo not given),110.3%
14,CCCS(=O)(=O)N1C[C@@H]2CN(Cc3cccs3)CCO[C@@H]2C1.O=C(O)C(F)(F)F,8.558%
15,Cn1cnc2c1CCN(Cc1nc(COc3ccc(F)cc3)no1)C2,1.894%
16,FC(F)(F)c1ccc(CN2CCN(Cc3cscn3)CC2)cc1,-5.816%
17,Cc1nn(-c2ccc(F)cc2)c2[nH]nc(N)c12,1.976%
18,CCN1CCn2c(C)cnc2C12CCN(C(=O)COC)CC2.O=C(O)C(F)(F)F.O=C(O)C(F)(F)F,77.99%
19,CC(C)(C)n1ncc2c(=O)[nH]c(N3CCN(CC(F)F)CC3)nc21,4.311%
20,N#Cc1cc(NC(=O)c2ccccc2)ccc1N1CCC(O)CC1,8.386%
21,COC(=O)[C@@H]1Cc2ncn(C)c2CN1S(=O)(=O)c1cccs1,-9.442%
22,Fc1cnccc1CN1CCCC2(CCN(c3ncccn3)CC2)C1.O=C(O)C(F)(F)F,-3.022%
23,CN(C)S(=O)(=O)N1C[C@H]2CCC[C@@]2(COCC2CC2)C1,-7.001%
24,Cc1noc(C)c1S(=O)(=O)NCC(C)(O)c1ccc2c(c1)OCO2 (stereo not given),22.76%

row,Structure (SMILES),Percent Effect
1,CC(=O)N1CCC(N[C@@H]2CO[C@H](CNC(=O)C3CCCC3)[C@H]2O)CC1,-17.04%
2,O=C(Cc1ccc2c(c1)OCCCO2)Nc1nnn[nH]1,102.7%
3,CCc1nnc2n1CCN(C(=O)c1cc3cc(C)ccc3[nH]1)C2,89.42%
4,COCCn1ccc(NCc2cc3cc(F)ccc3o2)n1,97.47%
5,CCN1CC(NC(=O)Nc2nc(C)n(C(C)C)n2)CC1=O (stereo not given),-13.6%
6,Cc1nc(C2CCCN(C(=O)c3cc(C)sc3C)C2)no1 (stereo not given),-7.599%
7,O=S(=O)(c1ccccc1)N1CCN(CCn2ccnc2)CC1,-17.14%
8,O=C1CC2(CCSC2)C(=O)N1CCCc1ccccc1 (stereo not given),-8.478%
9,CC(C)c1noc(C(C)N2CCN(Cc3ccco3)CC2)n1 (stereo not given),-4.875%
10,O=S1(=O)COCCN1Cc1cccc(Cl)c1,-18.09%
11,Cc1cc(C2CN(CC(=O)NCc3ccco3)CCO2)ccc1F (stereo not given),-9.058%
12,CCN(CC1CCOC1)C(=O)Cn1nnn(-c2cccs2)c1=O (stereo not given),-8.505%
13,CNC(=O)c1ccc(CN2CCC(N(C)Cc3noc(C)n3)C2)cc1 (stereo not given),12.29%
14,CN(c1ncccc1CNC(=O)c1csnn1)C1CCCCC1,20.86%
15,CC(C)C(c1cccnc1)N(C)C(=O)Cc1ccc(O)cc1 (stereo not given),-17.69%
16,Cc1nn(C)c(C)c1C1CCCN1Cc1nnc(C2CC2)n1C (stereo not given),-7.496%
17,CN(C)C(=O)COC[C@@]12CCC[C@@H]1CN(C1CCCC1)C2.O=C(O)C(F)(F)F,-10.47%
18,COC(=O)N1CCN(Cc2ccccc2C(C)(C)C#N)CC1,-9.14%
19,N#Cc1ccc(Cn2cncn2)c(F)c1,-14.63%
20,O=C(c1ccc(C2CCCN2)s1)N1CCC2(CCCO2)CC1 (stereo not given),16.77%
21,CN1CCN(C(=O)NCCc2ccc(F)cc2)[C@H]2CS(=O)(=O)C[C@H]21,8.781%
22,Cc1noc([C@@H]2C[C@H](NS(=O)(=O)Cc3ccccc3)CN2C)n1,-2.99%
23,CCC1CCCN(CC(=O)Nc2oc(C)c3c(C)n[nH]c(=O)c23)C1 (stereo not given),7.246%
24,Cc1cc(C2CCCN2C(=O)c2ccc(OCC(N)=O)cc2)no1 (stereo not given),5.942%

row,Structure (SMILES),Percent Effect
1,CC(=O)N1CCC2(CC1)CNc1c(F)cccc12.Cl,98.89%
2,COc1cc(C(=O)NCCc2ccc(OC)c(OC)c2)on1,-10.92%
3,CS(=O)(=O)N1CCC(NCC2(N3CCOCC3)CCCCC2)CC1,-12.17%
4,CCCC(C#N)NC(=O)c1sccc1CC (stereo not given),99.07%
5,CCc1noc(CN(CCC2CCCCC2)CC(N)=O)n1,163.4%
6,Cc1ccc(S(=O)(=O)N2CCN(CCCO)CC2)s1,107%
7,COc1ccccc1N1CCCC(Nc2nccnc2C#N)C1 (stereo not given),-6.167%
8,CS(=O)(=O)NC[C@]12COC[C@H]1CN(C(=O)N1CCCC1)C2,88.05%
9,CC(C)(NC(=O)C1CCCN(C2CCCC2)C1)c1nnc(N)s1 (stereo not given),-3.514%
10,CC1=N[C@@]2(CC[C@@H]3CN(C(=O)NC(C)C)C[C@@H]32)C(=O)N1CC1CC1,1.3%
11,Cc1cccc(N2CCN(C(=O)CN3CCC(C(N)=O)CC3)CC2)c1,3.313%
12,CCOc1ncccc1NC(=O)N1CCOCC1C (stereo not given),-9.997%
13,CCS(=O)(=O)N1CC[C@H]2OCC[C@@]2(C(=O)NC)C1,-10.89%
14,O=C(NCc1cc[nH]n1)N(CCCO)C1CCc2ccccc21 (stereo not given),9.826%
15,COc1cc(C)c(CN2CCC3(CC2)C(C(=O)O)CC(=O)N3C)cc1C (stereo not given),7.232%
16,O=S1(=O)N=C(SCc2ccc(Cl)cc2)Nc2ccc(F)cc21,26.5%
17,Cc1ccc(CN2C[C@@H]3COC[C@H](NS(C)(=O)=O)[C@@H]3C2)o1.O=C(O)C(F)(F)F,6.614%
18,CCCN(CCC)C(=O)CN1CCCC1C(=O)N(C)C (stereo not given),15.58%
19,CCN(CCn1cccn1)Cc1nc(-c2ccc(F)cc2)oc1C,16.6%
20,Cc1nn(CC(=O)N2CCCN(c3cccnn3)CC2)c(C)c1Cl,1.564%
21,CCS(=O)(=O)N1CCCC(c2nccn2Cc2cccnc2)C1 (stereo not given),-2.411%
22,CN(C)CCNC(=O)c1ccccc1NC(=O)c1cc(Cl)ccc1Cl,115.7%
23,O=C(O)c1ccccc1-n1cc(CN2CCOC(c3cc[nH]n3)C2)cn1 (stereo not given),92.78%
